# In ChEMBL document CHEMBL3988442, “University of Dundee, Small-Polar-MMV Screening Library” (2021):
# The campaign covered roughly 48,000 compounds. About 13,000 (27%) showed an effect of 50% or more. Some of the results follow.
# System: Wolbachia pipientis
# Test: Anti-Wolbachia Cell-Based Screen
# Type: functional
# Set-up: scale not given: in the data most compounds retested in dose-response had high values
# Details: 5 µM
row,SMILES,Percent Effect
1,CC1(C(=O)N2CCN(c3cnccn3)CC2)CNCCO1 (stereo not drawn),114.6%
2,Cc1nn(C)c(Cl)c1C1CCCN1C(=O)c1ccc2c(c1)COC2 (stereo not drawn),103.2%
3,Cc1cc(=O)[nH]cc1C(=O)N1Cc2ccccc2N(C)CC1C (stereo not drawn),102.2%
4,CN1CCN(Cc2nc3c(s2)CCCC3)[C@H]2CS(=O)(=O)C[C@H]21,-12.07%
5,NC(=O)c1nnn(-c2ccc(Br)cc2)n1,2.849%
6,COc1ccc(S(=O)(=O)NC(=O)c2cscn2)cc1C,-8.824%
7,O=C(Cc1cccc(O)c1)N1CCCC(O)(CN2CCOCC2)CC1 (stereo not drawn),193.2%
8,CN(C)c1ccc(C(=O)N2CCCc3cc(OC(F)(F)F)ccc32)cn1,0.3128%
9,CNC(=O)NC(=O)CCSc1ccccc1C,-14.48%
10,COc1ccccc1Nc1nc2c(s1)C(=O)CN(C(=O)CC(C)C)C2,106.8%
11,CCn1nc(CC(C)C)cc1C(=O)NCC(F)(F)F,127.5%
12,CS(=O)(=O)N1CCCCCC1C1CCN(c2ncccc2C#N)CC1 (stereo not drawn),-0.7273%
13,Cc1noc(CCCC(=O)NC(C)c2nnc3n2CCC3)n1 (stereo not drawn),-11.73%
14,NC(=O)NC(=O)CCn1ccc(-c2ccsc2)n1,-12.21%
15,c1coc(-c2noc(CN3CC(n4cccn4)C3)n2)c1,-9.344%
16,COc1ccc(Oc2ncccc2NC(=O)N2CCOC(C)C2)cc1 (stereo not drawn),2.088%
17,c1cnc(Nc2cncc(C3CCCN(c4ncccn4)C3)n2)nc1 (stereo not drawn),144.2%
18,COc1ccc(C(=O)NCC(c2cccn2C)N2CCN(C)CC2)cc1 (stereo not drawn),104.9%
19,O=C1NCc2ccc(NC(=O)C3CCCN3c3nccs3)cc21 (stereo not drawn),-9.996%
20,CC(C)COC(C)C(=O)NCc1cc(F)cc(F)c1 (stereo not drawn),-4.135%
21,O=C(O)C(F)(F)F.O=C(c1ccsc1)N1CCc2onc(COc3ccccn3)c2C1,-81.7%
22,CC(=O)N1CCCC2(C1)CN(C(=O)C1CCCCC1)CCO2 (stereo not drawn),-22.57%
23,CCN1CCN(CCC(=O)NC2CC(c3cccc(Cl)c3)C2)CC1 (stereo not drawn),-7.949%
24,O=C(O)C(F)(F)F.O=C(O)C(F)(F)F.c1ccc(CN2CCc3nnc(CN4CCCCC4)n3CC2)nc1,-3.311%
25,Cc1noc(C)c1C(=O)NCCc1cccs1,-0.0309%
26,Cc1nccn1-c1ccc(C(C)NCc2cc[nH]n2)cc1 (stereo not drawn),-2.741%
27,O=C(O)C(F)(F)F.O=C(c1cc[nH]n1)N1CCC(F)(F)C2(CCN(c3ccccn3)C2)C1 (stereo not drawn),-20.89%

row,SMILES,Percent Effect
1,CCN(CC(=O)NC)C(=O)c1cc(-c2cccc(Cl)c2)no1,-2.874%
2,Cc1ccc(CCC(=O)N2CCC(Nc3cccnn3)CC2)cc1,118.9%
3,COCc1nc(C(=O)N2CCCC2c2noc(C(C)C)n2)cs1 (stereo not drawn),-1.506%
4,CC(=O)NCCCSC1CCCN(c2ccccc2F)C1=O (stereo not drawn),-23.33%
5,O[C@@H]1C[C@@H](c2nc(-c3ccccc3)no2)N(C2CCOCC2)C1,-15.45%
6,Cc1ccc(CCN2CCC(N(C)Cc3noc(C4CC4)n3)C2)cc1 (stereo not drawn),33.43%
7,O=C(C1SCCc2ccccc21)N1CCC(O)CC1 (stereo not drawn),-12.36%
8,CCc1nc(CN(C(C)=O)C2CCN(CCc3cnn(C)c3)C2)no1 (stereo not drawn),-3.276%
9,COC(=O)c1ccc(S(=O)(=O)N2CCCn3ncnc32)s1,103.1%
10,O=S(=O)(C1CC1)N1CCc2ncc(Cn3cccn3)n2CC1,-13.53%
11,Cc1noc(C)c1CN(C)C(=O)NCCOc1ccc(F)cc1F,-11.52%
12,C[S+]([O-])CCCNCc1cc(F)ccc1Br (stereo not drawn),11.95%
13,CCCc1nc(N2Cc3cnn(Cc4ccc(F)cc4)c3C2)no1,5.743%
14,Cc1ccc(N2CCCC(NCc3ccncc3)C2)nn1 (stereo not drawn),1.645%
15,CCc1noc(CN2CCCN(Cc3cccs3)CC2)n1,74.2%
16,O=C(N1CCOCC1)N1CCN(c2ccncc2Cl)CC1,-18.06%
17,CNC(=O)CCCNCc1c(C(C)C)nn(C)c1N(C)C,-0.6366%
18,Cc1n[nH]c(C)c1CCN(C)C(=O)C(c1cccnc1)N1CCOCC1 (stereo not drawn),1.239%
19,CCOC[C@H]1CC[C@H]2[C@H](CCN2C(=O)c2cnccn2)O1,103.2%
20,O=C(COCCc1ccccc1)N1CCCC(n2cccn2)C1 (stereo not drawn),5.674%
21,Cn1cc(-c2ncc3c(c2C(=O)O)CCN(Cc2ccco2)C3)cn1.O=C(O)C(F)(F)F,100.1%
22,O=c1[nH]nc(SCC2CCCCO2)n1C1CC1 (stereo not drawn),3.518%
23,COC(=O)N1CCCN(C(=O)c2cccc3cccnc23)CC1,-4.967%
24,CC(=O)NC[C@]1(O)CCN(C(=O)c2ccc3c(c2)OCO3)C[C@H]1O,124.1%
25,Cn1c(CN2CCCCCC2)cc(=O)c(O)c1CN1CCCC1,177.4%
26,CCc1nccn1C1CCCN(C(=O)c2ccnc(C)n2)C1 (stereo not drawn),1.971%
